From paper PMC7826789 (International Journal of Molecular Sciences, 2021)

test system: CAMK1D; settings: Compound Concentration (nM):1000
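Further: KINOMEscan scanMAX binding as percent activity remaining versus control; lower means stronger binding.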

Structure (SMILES) | Percent Control [%]
O=C(Nc1n[nH]c2nc(-c3ccc(O)cc3)c(Br)cc12)C1CC1 [SB-725317] | 100
COc1cccc(-c2c[nH]c3c(N/N=C/c4ccncc4)ncnc23)c1 [GW814408X] | 100
Cl.O=C(O[C@H]1CN[C@H](C#Cc2cc3ncnc(Nc4ccc5c(cnn5Cc5ccccc5)c4)c3s2)C1)N1CCOCC1 [GSK200398A] | 100
CCS(=O)(=O)c1ccc(OC)c(Nc2ncc(-c3cccc(OC)c3)o2)c1 [GW580509X] | 99
COc1ccc2cc(-c3c(-c4ccncc4)nc(-c4ccc(S(C)(=O)=O)cc4C)n3C)ccc2c1 [SB-633825] | 96
COc1ccc(COc2ccc(Cc3cnc(N)nc3N)cc2OC)cc1 [GW632580X] | 95
C[C@@H](Oc1cc(-n2cnc3ccc(OC4CCN(C)CC4)cc32)sc1C(N)=O)c1ccccc1Cl [GSK579289A] | 61
CCS(=O)(=O)c1ccc(OC)c(Nc2ncc(-c3cccc(F)c3)o2)c1 [GW621970X] | 100
COc1cc(N2CCN(C(C)C)CC2)ccc1Nc1nc(Nc2ccc(F)cc2C(=O)NC[C@@H](O)CO)c2cc[nH]c2n1 [GSK1392956A] | 40
COc1cc2ncn(-c3cc(O[C@H](C)c4ccccc4Cl)c(C(N)=O)s3)c2cc1OC [GSK237701A] | 91
Cl.O=C(Nc1ccc(Oc2ccc3[nH]c(NC(=O)c4ccccc4)nc3c2)cc1)Nc1cc(C(F)(F)F)ccc1F [GW709042A] | 97
COc1cc(C)c(N(C)C(=O)CN(C)C)cc1Nc1nc(Nc2cccc(F)c2C(N)=O)c2cc[nH]c2n1 [GSK2219385] | 87
CCc1ccc(Oc2nccc(-c3c(-c4ccc(F)cc4)ncn3C3CCNCC3)n2)cc1 [SB-242719] | 86
CC1=C(C(=O)Nc2ccc3[nH]ncc3c2)C(c2ccc3ccccc3c2)CC(=O)N1 (stereo not shown) [GSK270822A] | 97
Nc1ncnc2occ(-c3ccc(NC(=O)Nc4cc(C(F)(F)F)ccc4F)cc3)c12 [GW770249X] | 93
O=C1Nc2ccc(C(=O)c3ccco3)cc2C1=Cc1cc(Cl)c(O)c(Cl)c1 [GW406108X] | 81
COc1ccc2[nH]c3c4[nH]c5ccc(OC)cc5c4c4c(c3c2c1)C(=O)NC4=O [GW296115X] | 64
CN(C)CCNC(=O)Nc1ccc(N(C)c2ccnc(Nc3ccc(CS(C)(=O)=O)cc3)n2)cc1.Cl [GW830900A] | 91
Cl.c1ccc(Cc2nc3ccc(Nc4ncnc5ccccc45)cc3[nH]2)cc1 [GR269666A] | 100
COc1ccc2c(-c3ccnc(Nc4cccc(OC(F)(F)F)c4)n3)cnn2n1 [GW810372X] | 100

Structure (SMILES) | Percent Control [%]
COc1cccc(-n2ncc3c(N/N=C/c4ccncc4)ncnc32)c1 [GW784752X] | 100
COc1cc(/C=N/Nc2ncnc3[nH]ncc23)ccc1O [GW578748X] | 85
NS(=O)(=O)c1ccc(N/N=C2\C(=O)Nc3ccc(C(=O)NCCc4c[nH]cn4)cc32)cc1 [GW300660X] | 100
NS(=O)(=O)c1ccc(N/N=C2\C(=O)Nc3ccc(-c4cnco4)cc32)cc1 [GW276655] | 71
NS(=O)(=O)c1ccc(Nc2ncc(-c3ccccc3)o2)cc1 [GW572399X] | 100
C/C(Nc1ccc(S(N)(=O)=O)cc1)=C1/C(=O)Nc2ccccc21 [GW335962X] | 83
Cl.O=S1CCN(Cc2ccc(-c3ccc4ncnc(Nc5ccc(OCc6ccccc6)c(F)c5)c4c3)o2)CC1 [GW576924A] | 100
CN(C)c1cc2c(Nc3ccc4c(cnn4Cc4ccccc4)c3)ncnc2cn1 [GW282974X] | 96
CCn1c(-c2nonc2N)nc2c(C#CC(C)(C)O)nc(OCCNC)cc21.Cl [GSK949675] | 100
CC(C)COC(=O)c1ccc2c(c1)/C(=C/Nc1ccc(S(N)(=O)=O)cc1)C(=O)N2 [GW416981X] | 100
CC1=C(C(=O)Nc2ccc3[nH]ncc3c2)C(c2ccc(Cl)c(Cl)c2)CC(=O)N1 (stereo not shown) [GSK299115A] | 90
NS(=O)(=O)c1ccc(N/N=C2\C(=O)Nc3ccc(Cl)cc32)cc1 [GW280670X] | 100
COc1cc(C=NNc2ncnc3c2cnn3-c2ccccc2)ccc1O [GW513184X] | 100
COc1cc2ncnc(Nc3ccc4c(cnn4Cc4ccccc4)c3)c2cc1OC.Cl [GW282449A] | 100
COC(=O)Nc1nc2ccc(Oc3ccc(NC(=O)Nc4cc(C(F)(F)F)ccc4F)cc3)cc2s1.Cl [GW693917A] | 90
NS(=O)(=O)c1ccc(N/N=C2\C(=O)Nc3ccc(C(=O)NCc4ccncc4)cc32)cc1 [GW300657X] | 80
Cl.O=C(Nc1ccc(Oc2ccc3[nH]c(NC(=O)c4ccco4)nc3c2)cc1)Nc1cc(C(F)(F)F)ccc1F [GW683134A] | 100
COc1ccccc1-c1cc(/C=C2\C(=O)Nc3ncc(Br)cc32)cc(Br)c1O [GW442130X] | 100
CN1CCN(C(=O)c2ccc(NC(=O)Nc3ccc(N(C)c4ccnc(Nc5ccc(CS(C)(=O)=O)cc5)n4)cc3)cc2)CC1.Cl [GW830263A] | 98
Cc1cc(O)cc(C)c1/C=C/c1cncc(C(N)=O)c1 [GW435821X] | 100
